Records with an inconclusive call do not appear. The source made the active and inactive calls. Rule for the calls, unless noted: active = hit-call score of the fitted dose curve at least 0.9, where 1 is the maximum; inactive = score below 0.9.
Assays:
[1] = molecular target: Bile acid receptor (Homo sapiens) (UniProt Q96RI1); experiment: ATG_FXR_TRANS: Attagene TRANS-FACTORIAL HepG2 Assay for Farnesoid X Receptor (FXR) (AID 2282979; active = hit-call score of the fitted dose curve at least 0.9, where 1 is the maximum;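 note: hits raise reporter mRNA above DMSO so AC50 marks FXR activation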); settings: HepG2 Attagene TRANS FXR-GAL4 reporter transcription
Method in brief: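 Reporter transcripts from transfected HepG2 cells were measured 24 h after dosing, using RT-PCR with capillary electrophoresis of 6-FAM-labelled fragments. The read-out reflects activity of exogenous FXR-Gal4 chimera on GAL4-UAS units, with induction relative to DMSO.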

[2] = molecular target: Nuclear receptor subfamily 4 group A member 2 (Homo sapiens) (UniProt P43354); experiment: ATG_NURR1_TRANS: Attagene TRANS-FACTORIAL HepG2 Assay for human Nuclear Receptor Related Protein 1 (NURR1) (AID 2282985; active = hit-call score of the fitted dose curve at least 0.9, where 1 is the maximum); settings: HepG2 Attagene TRANS reporter, mRNA readout
Method in brief: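 Cells: HepG2, transiently transfected. Exposure: 24 h. Detection: fluorescence of labelled RT-PCR products separated by capillary electrophoresis; upward fit versus DMSO.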

[3] = molecular target: Transcriptional activator Myb (Homo sapiens) (UniProt P10242); experiment: ATG_Myb_CIS: Attagene CIS-FACTORIAL HepG2 Assay for human Myeloblastosis (Myb) Proto-Oncogene Transcription Factor (AID 2282986); settings: HepG2 Attagene CIS-FACTORIAL Myb reporter transcription; actives raise or lower the signal
Method in brief: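 Endogenous transcription factor activity at a Myb-responsive cis element is reported in human liver HepG2 cells after 24 h chemical treatment. Reporter mRNA is detected by RT-PCR and capillary electrophoresis fluorescence, with DMSO as baseline.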

[4] = molecular target: Nuclear respiratory factor 1 (Homo sapiens) (UniProt Q16656); experiment: ATG_NRF1_CIS: Attagene CIS-FACTORIAL HepG2 Assay for human Nuclear Respiratory Factor 1 (NRF1) Orphan Gene (AID 2282987); settings: HepG2 NRF1 cis-element reporter, Attagene multiplex; actives raise or lower the signal
Method in brief: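 Human hepatoma HepG2 cells carrying transfected promoter-regulated reporter units were incubated with test chemicals for 24 h. Reporter transcripts were measured by RT-PCR plus capillary electrophoresis, and endpoints derived by bidirectional fitting with DMSO as baseline.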

[5] = ATG_NFI_CIS: Attagene CIS-FACTORIAL HepG2 Assay for human Nuclear Factor I (NFI) (AID 2282989); settings: HepG2 cis-regulatory reporter, NFI response element transcription; actives raise or lower the signal
Method in brief: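 Transient MRTU transfection of HepG2 → 24 h chemical dosing → total RNA, oligo(dT) RT → PCR, 6-FAM primer extension, HpaI cut → capillary electrophoresis. Endpoint fitted bidirectionally relative to DMSO.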

[6] = molecular target: Myc proto-oncogene protein (Homo sapiens) (UniProt P01106); experiment: ATG_Myc_CIS: Attagene CIS-FACTORIAL HepG2 Assay for human Myelocytomatosis (Myc) Proto-Oncogene Transcription Factor (AID 2282990); settings: HepG2, Attagene cis-reporter transcription factor activity; actives raise or lower the signal
Method in brief: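 Cells of the HepG2 human liver line bear multiple cis-driven reporter transcription units. Reporter mRNA after 24 h exposure is reverse-transcribed, amplified, labelled and resolved by capillary electrophoresis, with gain- or loss-of-signal fitting relative to DMSO.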

[7] = ATG_NF_kB_CIS: Attagene CIS-FACTORIAL HepG2 Assay for human Nuclear Factor Kappa B (NF-kB) (AID 2282991); settings: HepG2 Attagene cis-factorial NF-kB reporter mRNA; actives raise or lower the signal
Method in brief: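 Multiplexed cis-reporter assay in transiently transfected HepG2. 24 h treatment; RNA isolated, RT-PCR, labelled fragments resolved by CE. DMSO baseline.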

[8] = ATG_NRF2_ARE_CIS: Attagene CIS-FACTORIAL HepG2 Assay for human Nuclear Factor Erythroid 2 Related Factor 2 (NFR2) response to Antioxidant Response Elements (ARE) (AID 2282992); settings: HepG2 Attagene ARE/NRF2 reporter, transcription factor activity; actives raise or lower the signal;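 for AC50: reporter mRNA level measured by RT-PCR and capillary electrophoresis fluorescence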
Method in brief: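 Transient MRTU transfection of HepG2; 24 h compound exposure; TriZol RNA, RT with oligo(dT), PCR, 6-FAM primer extension, HpaI cut, CE. Bidirectional fit vs DMSO.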

[9] = ATG_Oct_MLP_CIS: Attagene CIS-FACTORIAL HepG2 Assay for human Octamer-Binding Transcription Factor (Oct) (AID 2282993); settings: HepG2 Attagene cis-factorial Oct reporter, mRNA; actives raise or lower the signal
Method in brief: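 Transient MRTU transfection of HepG2 → 24 h compound treatment → RNA isolation, reverse transcription, PCR → 6-FAM primer extension, HpaI digest → capillary electrophoresis. Activity fitted both directions against DMSO.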

[10] = molecular target: Cellular tumor antigen p53 (Homo sapiens) (UniProt P04637); experiment: ATG_p53_CIS: Attagene CIS-FACTORIAL HepG2 Assay for human p53 Transcription Factor (AID 2282994); settings: HepG2 p53 cis-element reporter, Attagene mRNA; actives raise or lower the signal
Method in brief: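 HepG2, transient MRTU transfection (cis promoter elements, endogenous TFs); 24 h dosing; RNA isolation, RT-PCR, 6-FAM primer extension, HpaI digest, CE fluorescence; bidirectional fit vs DMSO.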

[11] = molecular target: Oxysterols receptor LXR-alpha (Homo sapiens) (UniProt Q13133); experiment: ATG_LXRa_TRANS: Attagene TRANS-FACTORIAL HepG2 Assay for human Liver X Receptor alpha (LXRa) (AID 2282980; active = hit-call score of the fitted dose curve at least 0.9, where 1 is the maximum); settings: HepG2 Attagene TRANS reporter, LXRa transactivation
Method in brief: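 Chemical-induced reporter mRNA measured by RT-PCR with fluorescent labelling and capillary electrophoresis after 24 h dosing of transiently transfected HepG2 cells expressing exogenous NR-Gal4 chimeras; increases scored against DMSO baseline.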

[12] = molecular target: Oxysterols receptor LXR-beta (Homo sapiens) (UniProt P55055); experiment: ATG_LXRb_TRANS: Attagene TRANS-FACTORIAL HepG2 Assay for human Liver X Receptor beta (LXRb) (AID 2282981; active = hit-call score of the fitted dose curve at least 0.9, where 1 is the maximum); settings: HepG2 Attagene TRANS GAL4-LXRb reporter, mRNA
Method in brief: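 Cells: HepG2, transiently transfected with GAL4-UAS reporter units plus LXRb-Gal4 fusion. Treatment: 24 h. Detection: reporter mRNA by RT-PCR, 6-FAM labelling, HpaI digestion, capillary electrophoresis.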

[13] = ATG_M_06_TRANS: Attagene TRANS-FACTORIAL HepG2 Assay for M06 Transcription Factor (Internal Marker) (AID 2282983; active = hit-call score of the fitted dose curve at least 0.9, where 1 is the maximum;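 note: reporter transcript level by RT-PCR then capillary electrophoresis fluorescence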); settings: HepG2 Attagene TRANS M06 internal marker reporter
Method in brief: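 Cells: HepG2, transient multi-reporter transfection. Exposure: 24 h. Detection: RT-PCR, 6-FAM labelling, HpaI digestion (2 h, 37 °C), capillary electrophoresis. Baseline: DMSO.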

[14] = ATG_M_32_TRANS: Attagene TRANS-FACTORIAL HepG2 Assay for M32 Transcription Factor (Internal Marker) (AID 2282984; active = hit-call score of the fitted dose curve at least 0.9, where 1 is the maximum;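 note: transcript level of a background control reporter unit measured by RT-PCR and capillary electrophoresis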); settings: HepG2 Attagene TRANS M32 internal marker reporter
Method in brief: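 Using transiently transfected HepG2 cells exposed to test chemicals for 24 h, reporter transcripts are converted to labelled cDNA fragments and quantified by capillary electrophoresis. DMSO defines the activity baseline.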

[15] = molecular target: Hepatocyte nuclear factor 4-alpha (Homo sapiens) (UniProt P41235); experiment: ATG_HNF4a_TRANS: Attagene TRANS-FACTORIAL HepG2 Assay for human Hepatocyte Nuclear Factor 4 alpha (HNF4a) (AID 2282982; active = hit-call score of the fitted dose curve at least 0.9, where 1 is the maximum); settings: HepG2 HNF4a transactivation reporter, mRNA readout
Method in brief: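 Transfected HepG2 reporter cells are dosed for 24 h; reporter RNA is reverse-transcribed, amplified, fluorescently labelled and HpaI-digested before CE sizing. Positive-direction fit against DMSO.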

[16] = BSK_3C_TissueFactor: BioMAP Diversity Plus: 3C Assay for Tissue Factor Biomarker Activity (AID 2282997); settings: BioMAP 3C HUVEC, tissue factor biomarker readout; actives raise or lower the signal
Method in brief: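 Dosing of human umbilical vein endothelial cells preceded a 24 h incubation. Tissue Factor was then read by ELISA, with increases and decreases both scored relative to DMSO controls.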

[17] = BSK_3C_uPAR: BioMAP Diversity Plus: 3C Assay for Urokinase-type plasminogen activator receptor (uPAR) Biomarker Activity (AID 2282998); settings: BioMAP 3C HUVEC, uPAR biomarker ELISA; actives raise or lower the signal
Method in brief: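 ELISA readout of uPAR on human vascular endothelium (umbilical vein primary cells), taken 24 h after chemical dosing. Increases and decreases are both fitted relative to DMSO vehicle.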

[18] = BSK_3C_VCAM1: BioMAP Diversity Plus: 3C Assay for Vascular cell adhesion molecule 1 (VCAM1) Biomarker Activity (AID 2282999); settings: BioMAP 3C HUVEC, VCAM1 ELISA, cytokine-stimulated; actives raise or lower the signal
Method in brief: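 Endothelial cells from human umbilical vein are treated with test chemical. At 24 h, VCAM-1 is measured by ELISA, and responses in either direction are fitted relative to DMSO.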

[19] = BSK_4H_Eotaxin3: BioMAP Diversity Plus: 4H Assay for Eotaxin 3 Biomarker Activity (AID 2283000); settings: primary human endothelial cells (HUVEC); actives raise or lower the signal;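 note: CCL26 protein level quantified by ELISA in parallel with SRB cytotoxicity check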
Method in brief: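 Human umbilical vein endothelial cells (BSK_4H system) dosed with test chemical; Eotaxin-3 (CCL26) measured by ELISA 24 h after dosing. Bidirectional curve fitting relative to DMSO negative control as baseline.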

Measured: AC50

Chain of Hepatocyte nuclear factor 4-alpha (Homo sapiens) (P41235 whole entry, looked up): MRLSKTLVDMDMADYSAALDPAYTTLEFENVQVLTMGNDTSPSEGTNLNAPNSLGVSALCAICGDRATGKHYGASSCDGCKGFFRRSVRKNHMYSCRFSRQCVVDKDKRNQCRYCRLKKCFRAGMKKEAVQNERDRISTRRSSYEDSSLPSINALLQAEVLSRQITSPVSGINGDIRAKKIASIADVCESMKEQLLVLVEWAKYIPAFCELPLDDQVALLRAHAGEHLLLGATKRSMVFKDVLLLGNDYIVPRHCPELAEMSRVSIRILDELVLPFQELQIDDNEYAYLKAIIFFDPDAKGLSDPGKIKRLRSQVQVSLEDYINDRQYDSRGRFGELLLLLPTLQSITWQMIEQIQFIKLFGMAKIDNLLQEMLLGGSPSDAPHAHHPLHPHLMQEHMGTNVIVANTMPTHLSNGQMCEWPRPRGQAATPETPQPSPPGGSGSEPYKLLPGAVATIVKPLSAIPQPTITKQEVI
Chain of Myc proto-oncogene protein (Homo sapiens) (P01106 whole entry, looked up): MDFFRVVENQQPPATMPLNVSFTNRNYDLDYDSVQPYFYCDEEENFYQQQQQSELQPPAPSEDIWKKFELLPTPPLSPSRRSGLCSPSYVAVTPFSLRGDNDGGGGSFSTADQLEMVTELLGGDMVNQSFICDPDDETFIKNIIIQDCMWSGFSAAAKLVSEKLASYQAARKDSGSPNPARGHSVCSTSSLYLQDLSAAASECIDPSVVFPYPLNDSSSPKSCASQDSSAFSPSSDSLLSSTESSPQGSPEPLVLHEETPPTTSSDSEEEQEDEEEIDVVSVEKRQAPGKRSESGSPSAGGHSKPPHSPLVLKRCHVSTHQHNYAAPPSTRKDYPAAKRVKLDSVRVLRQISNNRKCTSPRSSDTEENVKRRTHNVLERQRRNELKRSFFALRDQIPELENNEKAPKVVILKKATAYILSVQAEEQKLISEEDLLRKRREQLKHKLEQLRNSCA
Chain of Oxysterols receptor LXR-beta (Homo sapiens) (P55055 whole entry, looked up, the tested form may be a part): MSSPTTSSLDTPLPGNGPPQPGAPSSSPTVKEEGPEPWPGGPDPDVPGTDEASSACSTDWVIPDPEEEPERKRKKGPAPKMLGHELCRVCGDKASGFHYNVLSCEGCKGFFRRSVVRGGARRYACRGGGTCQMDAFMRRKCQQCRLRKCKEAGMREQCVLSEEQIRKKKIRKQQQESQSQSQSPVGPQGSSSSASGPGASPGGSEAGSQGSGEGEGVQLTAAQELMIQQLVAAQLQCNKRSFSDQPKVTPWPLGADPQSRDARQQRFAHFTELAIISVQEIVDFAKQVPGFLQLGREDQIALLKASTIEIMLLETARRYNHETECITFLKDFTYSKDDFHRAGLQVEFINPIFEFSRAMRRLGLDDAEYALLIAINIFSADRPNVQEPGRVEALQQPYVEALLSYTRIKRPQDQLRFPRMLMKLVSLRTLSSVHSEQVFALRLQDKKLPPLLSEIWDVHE
Chain of Cellular tumor antigen p53 (Homo sapiens) (P04637 whole entry, looked up): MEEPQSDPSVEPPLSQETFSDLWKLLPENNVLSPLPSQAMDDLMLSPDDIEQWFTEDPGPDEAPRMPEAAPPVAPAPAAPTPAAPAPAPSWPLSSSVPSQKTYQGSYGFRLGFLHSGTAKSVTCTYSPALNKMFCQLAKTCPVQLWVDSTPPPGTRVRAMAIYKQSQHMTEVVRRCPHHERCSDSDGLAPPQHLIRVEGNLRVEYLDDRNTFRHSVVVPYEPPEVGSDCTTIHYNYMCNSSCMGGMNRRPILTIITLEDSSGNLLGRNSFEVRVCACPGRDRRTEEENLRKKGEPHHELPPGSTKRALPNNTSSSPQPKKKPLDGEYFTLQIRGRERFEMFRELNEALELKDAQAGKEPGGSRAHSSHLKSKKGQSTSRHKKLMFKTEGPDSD
Chain of Oxysterols receptor LXR-alpha (Homo sapiens) (Q13133 whole entry, looked up, the tested form may be a part): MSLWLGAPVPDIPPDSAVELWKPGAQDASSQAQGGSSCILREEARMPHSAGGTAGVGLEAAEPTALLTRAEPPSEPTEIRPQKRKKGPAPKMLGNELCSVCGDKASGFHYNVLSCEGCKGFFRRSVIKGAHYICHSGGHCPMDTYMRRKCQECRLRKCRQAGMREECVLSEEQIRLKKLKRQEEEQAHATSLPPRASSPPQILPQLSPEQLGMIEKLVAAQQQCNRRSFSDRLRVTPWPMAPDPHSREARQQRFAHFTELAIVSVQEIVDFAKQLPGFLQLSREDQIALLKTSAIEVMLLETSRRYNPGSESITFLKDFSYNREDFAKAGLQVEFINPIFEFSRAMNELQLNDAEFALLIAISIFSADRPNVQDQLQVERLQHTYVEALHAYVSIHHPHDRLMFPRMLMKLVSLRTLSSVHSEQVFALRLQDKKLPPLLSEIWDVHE
Chain of Transcriptional activator Myb (Homo sapiens) (P10242 whole entry, looked up): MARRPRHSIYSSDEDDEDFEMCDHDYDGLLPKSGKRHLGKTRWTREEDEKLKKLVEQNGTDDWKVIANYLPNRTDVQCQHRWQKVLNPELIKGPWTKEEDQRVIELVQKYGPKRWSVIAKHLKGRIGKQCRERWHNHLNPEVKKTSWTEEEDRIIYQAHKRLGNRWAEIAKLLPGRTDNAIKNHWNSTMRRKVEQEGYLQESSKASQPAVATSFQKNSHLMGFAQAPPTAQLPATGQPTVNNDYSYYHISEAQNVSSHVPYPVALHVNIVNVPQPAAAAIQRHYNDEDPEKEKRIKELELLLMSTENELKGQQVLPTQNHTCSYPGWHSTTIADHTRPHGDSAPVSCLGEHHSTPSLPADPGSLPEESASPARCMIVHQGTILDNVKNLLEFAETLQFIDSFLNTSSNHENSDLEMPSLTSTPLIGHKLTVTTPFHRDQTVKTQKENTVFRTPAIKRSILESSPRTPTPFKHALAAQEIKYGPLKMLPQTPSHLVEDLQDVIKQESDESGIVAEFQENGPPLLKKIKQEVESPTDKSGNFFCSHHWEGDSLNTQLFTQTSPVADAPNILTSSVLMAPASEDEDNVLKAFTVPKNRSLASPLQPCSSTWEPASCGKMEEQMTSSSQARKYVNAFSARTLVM
Chain of Nuclear respiratory factor 1 (Homo sapiens) (Q16656 whole entry, looked up): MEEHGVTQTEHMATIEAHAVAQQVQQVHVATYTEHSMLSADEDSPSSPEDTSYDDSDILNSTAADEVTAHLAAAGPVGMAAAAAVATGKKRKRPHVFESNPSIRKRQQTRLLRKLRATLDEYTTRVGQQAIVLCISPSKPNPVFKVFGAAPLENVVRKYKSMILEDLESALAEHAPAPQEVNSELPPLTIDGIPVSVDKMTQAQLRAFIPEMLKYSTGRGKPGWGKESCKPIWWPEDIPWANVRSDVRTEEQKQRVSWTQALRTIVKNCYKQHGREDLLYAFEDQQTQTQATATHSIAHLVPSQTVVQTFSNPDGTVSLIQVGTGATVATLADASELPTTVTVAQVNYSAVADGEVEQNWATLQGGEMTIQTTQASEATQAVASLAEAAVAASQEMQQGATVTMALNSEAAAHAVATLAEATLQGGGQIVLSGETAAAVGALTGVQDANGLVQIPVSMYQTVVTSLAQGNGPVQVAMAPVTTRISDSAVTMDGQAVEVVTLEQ
Chain of Nuclear receptor subfamily 4 group A member 2 (Homo sapiens) (P43354 whole entry, looked up): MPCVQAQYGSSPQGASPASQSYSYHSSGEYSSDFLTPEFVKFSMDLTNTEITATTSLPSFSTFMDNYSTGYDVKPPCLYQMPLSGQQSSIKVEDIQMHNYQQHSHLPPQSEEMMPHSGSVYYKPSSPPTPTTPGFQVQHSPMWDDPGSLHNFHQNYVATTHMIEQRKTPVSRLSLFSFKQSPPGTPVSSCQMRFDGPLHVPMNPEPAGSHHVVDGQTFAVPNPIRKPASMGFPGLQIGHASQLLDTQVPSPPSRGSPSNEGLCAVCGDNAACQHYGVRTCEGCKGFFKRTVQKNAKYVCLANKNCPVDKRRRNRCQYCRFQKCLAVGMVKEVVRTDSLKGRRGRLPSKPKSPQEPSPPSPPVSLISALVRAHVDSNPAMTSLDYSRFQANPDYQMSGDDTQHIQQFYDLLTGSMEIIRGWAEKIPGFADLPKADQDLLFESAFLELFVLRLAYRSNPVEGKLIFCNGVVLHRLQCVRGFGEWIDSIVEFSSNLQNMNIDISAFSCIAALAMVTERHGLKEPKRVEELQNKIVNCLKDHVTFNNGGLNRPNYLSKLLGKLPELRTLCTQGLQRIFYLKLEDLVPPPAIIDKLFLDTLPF
Chain of Bile acid receptor (Homo sapiens) (Q96RI1 whole entry, looked up, the tested form may be a part): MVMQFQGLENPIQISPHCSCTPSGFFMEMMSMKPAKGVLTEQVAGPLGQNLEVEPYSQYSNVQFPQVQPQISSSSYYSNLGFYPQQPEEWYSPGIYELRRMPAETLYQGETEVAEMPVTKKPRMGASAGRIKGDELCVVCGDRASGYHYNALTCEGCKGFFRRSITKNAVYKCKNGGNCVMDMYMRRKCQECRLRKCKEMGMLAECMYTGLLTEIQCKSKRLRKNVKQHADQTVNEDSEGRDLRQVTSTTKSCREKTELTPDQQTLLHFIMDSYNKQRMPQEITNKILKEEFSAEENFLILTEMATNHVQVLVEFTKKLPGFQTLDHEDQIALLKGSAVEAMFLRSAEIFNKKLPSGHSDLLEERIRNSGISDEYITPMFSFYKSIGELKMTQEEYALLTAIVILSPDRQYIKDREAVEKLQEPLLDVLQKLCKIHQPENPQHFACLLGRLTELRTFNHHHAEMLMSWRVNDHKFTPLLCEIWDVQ

C[Si]1(C)O[Si](C)(C)O[Si](C)(C)O1
inactive: [1] | [2] | [3] | [4] | [5] | [6] | [7] | [8] | [9] | [10]

Nc1c(S(=O)(=O)O)cc(Br)c2c1C(=O)c1ccccc1C2=O
active: [8] 73.8 µM
not listed: [1] | [10] | [15] | [16] | [17] | [18] | [19]
inactive: all other assays above

CC(=O)C(C)O (stereo not given)
inactive: [11] | [12] | [13] | [5] | [6] | [7] | [9] | [10]

C#CC(C)N(C)C(=O)Nc1ccc(Cl)cc1 (stereo not given)
not listed: [1] | [3] | [8] | [14] | [16] | [17] | [18] | [19]
inactive: all other assays above

CCCCCCOC(=O)CCC
inactive: [11] | [12] | [13] | [4] | [5] | [6] | [8] | [9] | [10]

CC(CN=Cc1ccccc1O)N=Cc1ccccc1O (stereo not given)
active: [4] 55.3 µM | [8] 69.5 µM
not listed: [1] | [2] | [7] | [15]
inactive: all other assays above

[O-]n1ccccc1=S.[O-]n1ccccc1=S.[Zn+2]
inactive: [11] | [15] | [13] | [14] | [3] | [4] | [5] | [6] | [9] | [10]
active: [7] 0.999 µM

CC=Cc1ccc(OCC)c(O)c1
not listed: [1] | [2] | [7] | [12]
inactive: all other assays above

C=CCCCCCCCCCC
not listed: [1] | [2] | [7] | [13] | [16] | [17] | [18] | [19]
inactive: all other assays above

CC/C=C\CCOC(=O)CC
inactive: [1] | [2] | [3] | [5] | [6] | [8] | [9] | [10]

O=Cc1ccccc1S(=O)(=O)O
inactive: [13] | [2] | [3] | [5] | [6] | [8] | [9]

Cc1cccc(Nc2ccccc2)c1
active: [3] 170 µM | [8] 70.6 µM
inactive: [13] | [2] | [5] | [6] | [7] | [9] | [10]

CCCOC(=O)c1c(Cl)c(Cl)c(Cl)c(Cl)c1C(=O)OCCC
active: [4] 146 µM | [6] 100 µM | [8] 55.3 µM | [9] 148 µM
inactive: [13] | [14] | [2] | [3] | [7] | [10]

Cc1ccc(OC(=O)c2ccccc2O)cc1
active: [8] 51.2 µM
inactive: [13] | [3] | [4] | [5] | [6] | [7] | [9] | [10]

CC(C)CCOC(=O)c1ccccc1
inactive: [3] | [4] | [6] | [8] | [9] | [10]

CS(=O)(=O)OCCCCOS(C)(=O)=O
not listed: [1] | [2] | [3] | [4] | [7] | [11] | [12] | [15]
inactive: all other assays above

C[C@@H]1CCN(C(=O)[C@H](CCCN=C(N)N)NS(=O)(=O)c2cccc3c2NC[C@H](C)C3)[C@@H](C(=O)O)C1
not listed: [1] | [2] | [7] | [11] | [14] | [15]
inactive: all other assays above

C=C(C)C(=O)OCCOCCOCCOCCOC(=O)C(=C)C
active: [8] 69.7 µM
not listed: [1] | [2] | [3] | [7] | [11] | [12] | [14]
inactive: all other assays above

C=C(C)C1CC=C(C)C(=O)C1 (stereo not given)
inactive: [12] | [13] | [3] | [5] | [6] | [7] | [8] | [9]

Source: PubChem BioAssay (EPA / NIEHS)
